The list is not random: actives were taken first. Their share in the collection is about 7.9%.
HCV inhibitor – qHTS Assay for Inhibitors of Hepatitis C Virus (HCV); Huh7.5.1 HCVcc-Cre infection, luciferase reporter, 44 h; Potency, µM (highest dose often 41.8 µM), for the others: top-dose activity change, negative = inhibition, usual class: inhibitors; 340,000 compounds, 3.4% hits; AID 651820, 2012; active means well fitted inhibition curve with a large enough effect; inconclusive means small, poorly fitted or top-dose-only effect, or another doubt; inactive means no such curve, though single readings can be large or run the other way; further: potency means the concentration at half of the fitted maximal effect
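Luciferase read-out (15 sec integration) after a 15 min room-temperature substrate step quantifies HCVcc-Cre infection. Cells, 1,000 per well, had compound added 4 h post-plating, then virus at ~0.5 moi, and were cultured 44 h.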
HCMV inh – qHTS Assay for inhibitors of the human cytomegalovirus (HCMV) | HFF cells, HCMV-luciferase reporter, 72 h; active compounds read low | activity change, negative = inhibition, % at 57.5 µM | 410,000 compounds, 4.5% hits; in the data active means activity change below about -60%; inconclusive means no clear call, values can overlap the other calls; inactive means above about -39%
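Two compound doses tested in HFFs infected with HCMV-luciferase, MOI 1 PFU/cell, 72 h at 37C. Lysate luminescence read with OneGlo; data normalized against buffer-only and 10uM Salinomycin inhibitor controls.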
Lassa entry inh – qHTS for Inhibitors of binding or entry into cells for Lassa Virus; Lassa virus pseudotype entry inhibition, cell reporter; Potency, µM (doses to about 37.9 µM), for the others: at the highest dose activity change, negative = inhibition, actives largely listed as inhibitors; 300,000 compounds, 1.2% hits; calls by dose curve; tested in HEK293 cells; further: potency means the concentration at half of the fitted maximal effect; nearly all actives have a fitted effect of over 50% in size
FMDV inh – High Throughput Screening for Foot and Mouth Disease Virus Antivirals; FMDV antiviral cell-based qHTS; Potency, µM (doses to about 57.9 µM), without a hit: at the highest dose activity change, negative = inhibition, usual class: inhibitors; 410,000 compounds, 1.2% hits; calls by dose curve; tested in HEK293T cells; further: read-out not given here; potency means the concentration at half of the fitted maximal effect; nearly all actives have a fitted effect of over 45% in size
MARV entry inh – qHTS for inhibitors of binding or entry into cells for Marburg Virus. Marburg virus pseudotyped entry inhibition, cell reporter. Potency, µM (top dose mostly 37.8 µM), for the others: at the top dose activity change, negative = inhibition, hits mostly inhibitors. AID 540276, 2011. 300,000 compounds, 1.8% hits; calls by dose curve; tested in HEK293 cells; further: potency means the concentration at half of the fitted maximal effect
The depositor's hits bear a star; ? = inconclusive; nt = not tested or not shown; + = active, no number; ! = not confirmed by another sample; [ ] = another dose, or the depositor's remark. On the % scale 0 is the no-effect control and ±100 the full control effect.

SMILES	HCV inhibitor	HCMV inh	Lassa entry inh	FMDV inh	MARV entry inh
CN1CC[C@@]2(CCN3CCc4c(oc5ccccc45)[C@@H]3C2)N(C)C1=O	nt	nt	nt	nt	5%
Cc1ccc(S(=O)(=O)N(C)c2ccc(C(=O)N3CCN(Cc4ccc5c(c4)OCO5)CC3)cc2)cc1	4.5µM*	-95*	?	16µM*	?
Cc1cc(C)nc(N/N=C/c2ccccc2)n1	-5%	26	6%	43%	17%
C=C1N(S(=O)(=O)C(F)(F)F)CCC12CN(C)c1ccccc12 (stereo not given)	nt	3	nt	nt	nt
Cc1ccccc1NC(=O)CCc1c(C)nn(-c2ccc(N3CCOCC3)nn2)c1C	19%	+	8%[46.1 µM]	-5%	4%[46.1 µM]
CN[C@@H]1C[C@H](c2ccc(Cl)c(Cl)c2)c2ccccc21	nt	nt	nt	?	4.6µM*
COc1ccc(C(=O)NC(=S)NNC(=O)c2cnccn2)cc1OC	?	?	-24%	-14%	?
CC(C)CNc1ccc2c(n1)C(=O)N([C@H](C)C(=O)N[C@H](CO)c1ccccc1)C2	nt	26	nt	nt	nt
Nc1nc(Nc2cccc3ccccc23)nc(C2CCCC2=O)n1 (stereo not given)	nt	34	nt	nt	nt
C(=N\Nc1nc2ccccc2[nH]1)/c1ccccn1	-2%	-100*	nt	10µM*	nt
O=C(N/N=C/c1ccoc1)c1ccc(Cl)cc1	1%	-75*	nt	0%	nt
COc1ccc(C(=O)N2CCCC(c3ccccc3)C2)cc1 (stereo not given)	-16%	-35	4.5µM*	-1%	?
CC(C)(C)c1ccc(Cn2c(=N)n(CC(O)c3ccco3)c3ccccc32)cc1 (stereo not given)	10µM*	nt	-27%	20µM*	11µM*
COc1ccc(C(=O)NNC(=O)C(NC(=O)c2ccccc2NC(=O)c2ccco2)C(C)C)cc1 (stereo not given)	4%	-38	-2%	-17%	17%[46.1 µM]
COc1ccc(C(=O)NNC(=O)C(=O)N2CCCCC2)cc1OC	-6%	0	-2%	10%	6%
CCCCC[C@@H]1[C@@H]2C(=C(OCC)C[C@@H]3C(=O)N(c4ccccc4)C(=O)[C@H]23)[C@H](c2ccccc2)N1S(=O)(=O)c1ccc(C)cc1	nt	-23	nt	10%	nt
Cc1nc2nc(CNC(=O)c3cccc(F)c3)nn2c(C)c1CCC(=O)Nc1cccc(Cl)c1	nt	-20	?	-20%	9%[46.1 µM]
O=C(c1ccc2c(=O)n3c(nc2c1)CCCCC3)N1CCN(C(c2ccccc2)c2ccccc2)CC1	?	-65*	16µM*	-21%	?
CC(C(=O)N1CCN(C)CC1)N1C(=O)c2ccccc2C1=O (stereo not given)	3%	2	-8%	11%	9%
COc1ccc(S(=O)(=O)NCC2CCCN(C(=O)c3cccnc3)C2)cc1 (stereo not given)	2%	-60*	?	13%	?
Cc1csc(NC(=O)CSc2nc3sc(C)c(C)c3c(=O)[nH]2)n1	-3%	0	15%	-9%	16%
COc1ccc(C2CC(c3ccccc3)=NN2c2ccc(S(N)(=O)=O)cc2)cc1OC (stereo not given)	-29%	-7	11µM*	0%	?
O=C(NCc1cccc(F)c1)c1ccc(-n2cnc3cccnc32)cc1	nt	?	7%[46.1 µM]	-1%	nt
Cc1ccc(Cl)cc1NC(=O)Nc1nnc(N(C)Cc2ccccc2)s1	nt	19	-8%[46.1 µM]	-10%	-11%[46.1 µM]
Cc1cc(Cl)ccc1NC(=O)CSc1nc2c(c(=O)[nH]1)CCC2	nt	-5	3%[46.1 µM]	-17%	0%[46.1 µM]
SMILES	HCV inhibitor	HCMV inh	Lassa entry inh	FMDV inh	MARV entry inh
COc1cc(NC(=O)c2cccc(Cl)c2)c(OC)cc1NC(=O)CN1CCCCC1	35µM*	?	-29%	-20%	?
NCCc1nnc(SCc2c(Cl)cccc2Cl)o1	7%	-25	nt	-17%	nt
O=C(c1ccco1)N1c2ccccc2Sc2ccccc21	15%	?	?	?	22µM*
CCOC(=O)c1cc2c(=O)n3ccccc3nc2n(Cc2ccco2)c1=NC(=O)c1cc(C)cc(C)c1	nt	-77*	?	0%	27%[46.1 µM]
CC(C)C(=O)Nc1cccc(S(=O)(=O)NC2=NCCC2)c1	nt	-2	nt	-2%	nt
COCc1ccc(C(=O)N2CCCC(CCC(=O)NCc3ccccc3F)C2)o1 (stereo not given)	1%	-19	2%	38%	5.6µM*
CN(C)[C@@H]1C(=O)C(C(N)=O)=C(O)[C@@]2(O)C(=O)C3=C(O)c4c(O)cccc4[C@@](C)(O)C3C[C@@H]12 (stereo not given in full)	-8%	20	nt	-13%	nt
O=C(CCn1cnnn1)Nc1ccc(F)cc1	24%	-103*!	11%	23%	?
CCCCOc1ncnc2c1[nH]c1ccccc12	4.5µM*	-28	-11%	?	?
CC1=C(C(=O)NCc2ccccc2Cl)C2(CCCCCC2)OC1=O	nt	0	-2%[46.1 µM]	-4%	nt
Cc1cccc(C(=O)Nc2ccc(OCc3cc(=O)n4ccc(C)cc4n3)cc2)c1	nt	5	13%[46.1 µM]	-5%	nt
COC(=O)C1=C(c2ccccc2OCc2ccccc2)C[C@@H]2CC[C@H]1N2C(=O)NCc1ccc(Cl)cc1	11µM*	-13	nt	0%	nt
COc1cccc(CN2C(=O)NC(C)(C3CCN(Cc4cc(F)cc(F)c4)CC3)C2=O)c1OC (stereo not given)	nt	nt	nt	-3%	nt
COC(=O)C1=C(c2cccc(OCc3ccccc3)c2)C[C@@H]2CC[C@H]1N2C(=O)NCc1ccc(C(C)(C)C)cc1	25µM*	-17	nt	-10%	nt
COc1ccc(CCC(=O)NNC(=O)Nc2ccc(C(C)C)cc2)cc1	7%	-9	-16%[46.1 µM]	1%	5%[46.1 µM]
Cn1c(NCc2ccco2)nc2c1c(=O)n(Cc1ccc(Cl)c(Cl)c1)c(=O)n2C	15%	19	-23%	32µM*	-24%[46.1 µM]
COC(=O)C(NC(=O)CCc1c(C)nc2c(-c3ccccc3)c(C)nn2c1C)C(C)C (stereo not given)	nt	0	21%[46.1 µM]	-19%	3%[46.1 µM]
COc1cccc(C(=O)NCC2Cc3c(F)ccc(-c4ncccn4)c3O2)c1OC (stereo not given)	nt	nt	nt	-10%	nt
CCC(C)NC(=O)c1c(F)c(F)c(F)c(F)c1F (stereo not given)	13%	-68*	0%	-16%	19%
CCCC(=O)Nc1cc(C(=O)NCc2ccccc2)ccc1S(=O)(=O)c1ccc(Cl)cc1	nt	8	7%[46.1 µM]	-6%	nt
O=C(NCC1(N2CCOCC2)CCCC1)c1cnn(-c2nccc(-c3ccco3)n2)c1C1CC1	nt	nt	nt	-21%	nt
CCn1c(NCc2cccc(OC)c2OC)nc2ccccc21	0%	27	5%	42%	1%
